Structures can show the parent of a compound that is named as a salt.
System: HL-1
Experiment: relative cell viability (CellTiter-Glo) vs DMSO control (% of DMSO control); higher = more viable cells
Summary of the method: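 Compounds at 40, 200, 1000 or 5000 nM in 0.01% DMSO were added to HL-1 mouse atrial cardiomyocytes plated at 1000 cells per well in 384-well plates. The next day, cells were exposed to 1% O2 for 48 h and then reoxygenated for 24 h, or left in normoxia for the same time. Viability was read with CellTiter-Glo luminescence and normalised to vehicle-treated controls.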

[1] = oxygen condition: hypoxia 48 h (1% O2) + reoxygenation 24 h, 40 nM
[2] = oxygen condition: hypoxia 48 h (1% O2) + reoxygenation 24 h, 200 nM
[3] = oxygen condition: hypoxia 48 h (1% O2) + reoxygenation 24 h, 1000 nM
[4] = oxygen condition: hypoxia 48 h (1% O2) + reoxygenation 24 h, 5000 nM
[5] = oxygen condition: normoxia 72 h, 40 nM
[6] = oxygen condition: normoxia 72 h, 200 nM
[7] = oxygen condition: normoxia 72 h, 1000 nM
[8] = oxygen condition: normoxia 72 h, 5000 nM

Row | Compound | relative cell viability [1] | relative cell viability [2] | relative cell viability [3] | relative cell viability [4] | relative cell viability [5] | relative cell viability [6] | relative cell viability [7] | relative cell viability [8]
1 | CC(C)c1nc(CN(C)C(=O)N[C@@H](CCN2CCOCC2)C(=O)N[C@H](CC[C@H](Cc2ccccc2)NC(=O)OCc2cncs2)Cc2ccccc2)cs1 [Cobicistat] | 109 | 109 | 108 | 120 | 111 | 107 | 108 | 113
2 | Clc1ccc(C(c2ccccc2Cl)C(Cl)Cl)cc1 (configuration not stated) [Mitotane] | 108 | 105 | 107 | 102 | 104 | 110 | 106 | 121
3 | CNC(=O)c1cc(Oc2ccc(NC(=O)Nc3ccc(Cl)c(C(F)(F)F)c3)cc2)ccn1 [Sorafenib] | 104 | 105 | 116 | 114 | 109 | 101 | 118 | 114
4 | COc1ccc(Cl)cc1C(=O)NCCc1ccc(S(=O)(=O)NC(=O)NC2CCCCC2)cc1 [Glyburide] | 103 | 106 | 103 | 104 | 103 | 103 | 108 | 109
5 | CCC(CC)[C@H](NC(C)=O)[C@@H]1[C@H](O)[C@@H](C(=O)O)C[C@H]1NC(=N)N [Peramivir Trihydrate] | 101 | 99.2 | 107 | 111 | 112 | 109 | 103 | 116
6 | Nc1cc(N2CCCCC2)nc(N)[n+]1[O-] [Minoxidil] | 108 | 106 | 118 | 113 | 114 | 109 | 112 | 111
7 | CN1CCC[C@H]1c1cccnc1 [Nicotine Ditartrate] | 97.5 | 99.9 | 106 | 113 | 104 | 104 | 103 | 109
8 | COc1ccc(CN(CCN(C)C)c2ccccn2)cc1 [Pyrilamine Maleate] | 102 | 99.1 | 101 | 112 | 99.5 | 106 | 99.9 | 124
9 | CC(C)CC(N)=O [Isovaleramide] | 96.1 | 91.3 | 96.4 | 112 | 96.3 | 90.2 | 87.8 | 104
10 | O=C(O)c1ccc(-n2nc(-c3ccccc3O)nc2-c2ccccc2O)cc1 [Deferasirox] | 93.2 | 100 | 99.7 | 88.1 | 97 | 104 | 94.3 | 42.9
11 | Cl.N=C(N)NCCC[C@H](N)C(=O)O [L-Arginine HCl] | 97.5 | 104 | 104 | 118 | 100 | 104 | 108 | 107
12 | CN(C)CCc1c[nH]c2ccc(Cn3cncn3)cc12 [Rizatriptan Benzoate] | 103 | 108 | 110 | 107 | 109 | 104 | 110 | 113
13 | COc1c2ccoc2cc2oc(=O)ccc12 [Bergapten] | 101 | 104 | 107 | 109 | 99.2 | 96.6 | 109 | 103
14 | C[C@]12CC[C@@H]3c4ccc(O)cc4CC[C@H]3[C@@H]1C[C@@H](O)[C@@H]2O [Estriol] | 101 | 99.3 | 95.4 | 103 | 105 | 101 | 99.8 | 104
15 | CC(C[N+](C)(C)C)OC(N)=O (configuration not stated) [Bethanechol chloride] | 96.1 | 99.6 | 107 | 86.9 | 104 | 104 | 98.4 | 111
16 | Oc1cc(O)c(Cl)cn1 [Gimeracil] | 99.3 | 101 | 100 | 104 | 97.8 | 101 | 101 | 105
17 | CCC(=O)O[C@]1(C(=O)CCl)[C@@H](C)C[C@H]2[C@@H]3CCC4=CC(=O)C=C[C@]4(C)[C@@]3(F)[C@@H](O)C[C@@]21C [Clobetasol propionate] | 98.2 | 94.4 | 94.5 | 97.3 | 92.3 | 90.1 | 88.3 | 94.5
18 | COc1ccc(C2C(=O)c3ccccc3C2=O)cc1 [Anisindione] | 99.6 | 102 | 105 | 118 | 102 | 78.2 | 114 | 120
19 | O=C(c1cc(Cc2n[nH]c(=O)c3ccccc23)ccc1F)N1CCN(C(=O)C2CC2)CC1 [Olaparib] | 86.7 | 84.4 | 76.2 | 61.1 | 79 | 86.6 | 70.1 | 60
20 | NCCS [Cysteamine HCl] | 101 | 108 | 109 | 106 | 102 | 102 | 106 | 111
21 | C[C@H](CCC(=O)O)[C@H]1CC[C@H]2[C@@H]3[C@@H](O)C[C@@H]4C[C@H](O)CC[C@]4(C)[C@H]3CC[C@]12C [Ursodiol] | 103 | 106 | 118 | 106 | 99.7 | 105 | 119 | 108
22 | COc1cc2/c(=N/c3ccc(Br)cc3F)nc[nH]c2cc1OCC1CCN(C)CC1 [Vandetanib] | 110 | 115 | 115 | 102 | 113 | 112 | 116 | 102

Row | Compound | relative cell viability [1] | relative cell viability [2] | relative cell viability [3] | relative cell viability [4] | relative cell viability [5] | relative cell viability [6] | relative cell viability [7] | relative cell viability [8]
23 | C=CC(=O)Nc1cc(Nc2nccc(-c3cn(C)c4ccccc34)n2)c(OC)cc1N(C)CCN(C)C | 97.1 | 94.4 | 91.5 | 104 | 95.5 | 93.1 | 89.4 | 108
24 | C#C[C@]1(O)CC[C@H]2[C@@H]3CCC4=CC(=O)CC[C@@H]4[C@H]3CC[C@@]21C [norethindrone] | 97.6 | 100 | 97 | 105 | 102 | 108 | 100 | 113
25 | CNCC[C@@H](Oc1ccccc1C)c1ccccc1 [Atomoxetine HCl] | 102 | 104 | 108 | 108 | 100 | 102 | 103 | 119
26 | CCN(CC)C(=S)SSC(=S)N(CC)CC [Disulfiram] | 12.3 | 8.25 | 4.82 | 4.57 | 19.2 | 11.5 | 6.89 | 3.79
27 | CC[C@H]1OC(=O)[C@H](C)[C@@H](O[C@H]2C[C@@](C)(OC)[C@@H](O)[C@H](C)O2)[C@H](C)[C@@H](O[C@@H]2O[C@H](C)C[C@H](N(C)C)[C@H]2O)[C@](C)(O)C[C@@H](C)/C(=N\OCOCCOC)[C@H](C)[C@@H](O)[C@]1(C)O [Roxithromycin] | 101 | 106 | 101 | 106 | 101 | 100 | 103 | 112
28 | CCC(=O)O[C@@H](O[P@](=O)(CCCCc1ccccc1)CC(=O)N1C[C@H](C2CCCCC2)C[C@H]1C(=O)O)C(C)C [Fosinopril sodium] | 106 | 99.9 | 101 | 108 | 101 | 103 | 106 | 111
29 | CC12CC3CC(C)(C1)CC(N)(C3)C2 [Memantine HCl] | 105 | 105 | 101 | 106 | 94.5 | 101 | 108 | 93.4
30 | Cc1nccn1CC1CCc2c(c3ccccc3n2C)C1=O (configuration not stated) [Ondansetron] | 99.4 | 103 | 102 | 109 | 102 | 99.7 | 101 | 107
31 | CC(=O)OCC(CCn1cnc2cnc(N)nc21)COC(C)=O [Famciclovir] | 101 | 104 | 100 | 113 | 106 | 106 | 105 | 121
32 | CC(=O)[C@H]1CC[C@H]2[C@@H]3C=CC4=CC(=O)CC[C@@]4(C)[C@@H]3CC[C@]12C [Dydrogesterone] | 97.1 | 99 | 106 | 105 | 100 | 98.8 | 96.7 | 105
33 | CCN(CC)C(=O)C1(c2ccccc2)CC1CN (configuration not stated) [Milnacipran HCl] | 107 | 108 | 105 | 118 | 107 | 101 | 106 | 109
34 | Cc1ncc(C[n+]2csc(CCO)c2C)c(N)n1 [Thiamine HCl] | 101 | 107 | 102 | 112 | 99.4 | 104 | 106 | 117
35 | CCN(CC)C(=O)/C(C#N)=C/c1cc(O)c(O)c([N+](=O)[O-])c1 [Entacapone] | 101 | 105 | 103 | 108 | 100 | 111 | 103 | 114
36 | CC(C)(Oc1ccc(CCNC(=O)c2ccc(Cl)cc2)cc1)C(=O)O [Bezafibrate] | 102 | 98.2 | 105 | 107 | 105 | 101 | 99.8 | 103
37 | Cn1ccnc1S [Methimazole] | 102 | 99.9 | 105 | 98.1 | 107 | 100 | 95.4 | 95.9
38 | CN1CC(=O)NC1=N [Creatinine] | 105 | 104 | 106 | 114 | 102 | 97.3 | 100 | 108
39 | C[N+](C)(C)CCCCCC[N+](C)(C)C [Hexamethonium bromide] | 101 | 99.3 | 105 | 113 | 94.2 | 96.6 | 100 | 103
40 | N#CC[C@H](C1CCCC1)n1cc(-c2ncnc3[nH]ccc23)cn1 [Ruxolitinib] | 95.7 | 98.9 | 104 | 111 | 99.8 | 96.6 | 102 | 104
41 | CCOc1nc2cccc(C(=O)OC(C)OC(=O)OC3CCCCC3)c2n1Cc1ccc(-c2ccccc2-c2nn[nH]n2)cc1 (configuration not stated) [Candesartan cilexetil] | 106 | 104 | 97.6 | 4.71 | 98 | 102 | 101 | 4.11
42 | CCC(=O)NCC[C@@H]1CCc2ccc3c(c21)CCO3 [Ramelteon] | 104 | 116 | 110 | 111 | 105 | 108 | 118 | 107
43 | C[C@]12CC[C@@H]3c4ccc(O)cc4C[C@@H](CCCCCCCCC[S+]([O-])CCCC(F)(F)C(F)(F)F)[C@H]3[C@@H]1CC[C@@H]2O (some centres not stated) [Fulvestrant] | 102 | 113 | 110 | 122 | 111 | 117 | 122 | 135
44 | CC(C)C[C@H](NC(=O)[C@H](Cc1ccccc1)NC(=O)c1cnccn1)B(O)O [Bortezomib] | 10.4 | 10 | 8.52 | 4.58 | 12.9 | 10.5 | 6.82 | 4.44

— the supplement of paper PMC8371130
